According to PubChem BioAssay (NCI):
Compounds without any hit were thinned out: in the full panel of roughly 83,000, 20% have a hit.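 48-hour exposure, single concentration, 96-well plates; percent growth endpoint where 0 means no net growth. Active: below 10.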 A number with no mark means an inactive call. The source made the active and inactive calls.

Columns and labels:
Test in all cases: NCI-60 one-dose screen, 48 h (100 = growth as untreated, 0 = no growth, -100 = all killed)
Conditions in all cases: 10 µM unless noted
HCT-15 colon = tested on: HCT-15 colon
HT29 colon = tested on: HT29 colon
SNB-75 CNS = tested on: SNB-75 CNS
SNB-19 CNS = tested on: SNB-19 CNS
U251 CNS = tested on: U251 CNS
PC-3 prostate = tested on: PC-3 prostate
SK-MEL-5 melanoma = tested on: SK-MEL-5 melanoma
UACC-62 melanoma = tested on: UACC-62 melanoma
LOX IMVI melanoma = tested on: LOX IMVI melanoma
SK-MEL-28 melanoma = tested on: SK-MEL-28 melanoma
SK-MEL-2 melanoma = tested on: SK-MEL-2 melanoma
EKVX NSCLC = tested on: EKVX NSCLC
SN12C renal = tested on: SN12C renal
UO-31 renal = tested on: UO-31 renal
ACHN renal = tested on: ACHN renal
CAKI-1 renal = tested on: CAKI-1 renal
A498 renal = tested on: A498 renal
CCRF-CEM leukemia = tested on: CCRF-CEM leukemia
MOLT-4 leukemia = tested on: MOLT-4 leukemia
TK-10 renal = tested on: TK-10 renal

| Structure (SMILES) | growth (HCT-15 colon) | growth (HT29 colon) | growth (SNB-75 CNS) | growth (SNB-19 CNS) | growth (U251 CNS) | growth (PC-3 prostate) | growth (SK-MEL-5 melanoma) | growth (UACC-62 melanoma) | growth (LOX IMVI melanoma) | growth (SK-MEL-28 melanoma) | growth (SK-MEL-2 melanoma) | growth (EKVX NSCLC) | growth (SN12C renal) | growth (UO-31 renal) | growth (ACHN renal) | growth (CAKI-1 renal) | growth (A498 renal) | growth (CCRF-CEM leukemia) | growth (MOLT-4 leukemia) | growth (TK-10 renal) |
| --- | --- | --- | --- | --- | --- | --- | --- | --- | --- | --- | --- | --- | --- | --- | --- | --- | --- | --- | --- | --- |
| CC(C)Sc1nc(Cl)c(C#N)c(-c2ccc(F)cc2)n1 | 87.4% | 103% | 97.3% | 113% | 92.9% | 106% | 100% | 102% | 70.2% | 119% | 98.2% | 99.2% | 97.3% | 85.6% | 101% | 104% | 99.9% | 6.61% (active) | 7.38% (active) |  |
| COc1ccc(C2=NN(C(C)=O)C(c3c(C)nn(-c4ccccc4)c3N3CCOCC3)C2)cc1 (configuration not stated) | 103% | 101% | 74.4% | 85.8% | 89.3% | 79.7% | 97.6% | 87.8% | 97.8% | 108% | 106% | 88.2% | 91.9% | 77.2% | 95% |  | 91.3% | 95.4% | 88% |  |
| CC(C)Sc1nc(-c2ccc(Br)cc2)c(C#N)c(N2CCCCC2)n1 | 96.2% | 94.5% | 99.4% | 105% | 99.9% | 97.5% | 101% | 82.6% | 108% | 105% | 108% | 93.3% | 94.3% | 95.3% | 101% | 95.9% | 83.8% | 95.2% | 110% |  |
| CN(C)c1ccc(-n2nc3ccccc3n2)cc1 | 108% | 111% | 108% | 98.6% | 95.5% | 101% | 75.2% | 81.1% | 93.8% | 126% | 102% | 76.7% | 97.2% |  | 96.1% | 73.5% | 96.4% |  |  | 143% |
| CCNCCCn1c2c(c3ccc(F)cc3c1=O)C(=O)c1cc(OC)cnc1-2 | 2.25% (active) | -14.9% (active) | -18.2% (active) | 12.1% | -25.8% (active) | -3.56% (active) | -99.1% (active) | -34.5% (active) | -64.9% (active) | 8.91% (active) | -3.1% (active) | -14.4% (active) | 1.58% (active) | -90.7% (active) | -47.5% (active) |  | -91.2% (active) | 1.07% (active) | -15.6% (active) |  |
| Cc1n(Cc2ccc3ccccc3c2)c2ccccc2[n+]1Cc1ccc2ccccc2c1 | 15.7% | -53.3% (active) | -46.2% (active) | -91.7% (active) | -87.6% (active) | -68.1% (active) | -97.6% (active) | -57.9% (active) | -89% (active) | -58% (active) | -74.6% (active) | 9.57% (active) | -44.2% (active) | 30.7% | 25.3% |  | -11.5% (active) | -45.1% (active) | -54.7% (active) |  |
| c1ccc(CN=C(NCc2ccccc2)NCc2ccccc2)cc1 | 79.7% | 62.6% | 59.3% | 68.1% | 51.9% | 24.9% | 35% | 63.8% | 59.8% | 98.8% | 60.5% | 28.2% | 72.2% |  | 73.1% | 84.8% | 84.7% | 65.5% | 70.7% | 58.6% |
| CCSc1nc(-c2ccc(F)cc2)c(C#N)c(=O)[nH]1 | 104% | 106% | 93.5% | 107% | 107% | 127% | 101% | 97.5% | 95.4% | 108% | 96.3% | 105% | 96.2% | 125% | 97.1% | 98.7% | 112% | 102% | 124% |  |
